HIF-2a inh – inhibitors of HIF-2a; 786-0 RCC cells HIF-2a reporter, luciferase luminescence, overnight; inhibition, % at 18.8 µM; hit rate 0.72% among 360,000;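 active = inhibition of the luminescence signal of 40% or more relative to plate controls, in a single-dose primary screen at 18.75 µM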
Peg3 prom inh – Peg3 promoter activity inhibition; HeLa PEG-Prom luciferase reporter, luminescence, overnight; inhibition, % at 20 µM; hit rate 1.7% among 360,000;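 active = inhibition of at least 50% at 20 µM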
MITF TRPM1 inh – reduces MITF-dependent TRPM1 promoter luciferase signal; SK-MEL-5 TRPM1 promoter luciferase, 24 h; inhibition, % at 12.5 µM; hit rate 0.83% among 330,000;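 active = mean inhibition across replicates of 60% or more, whatever share of single replicates reaches that level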
KKLEB tox – reduces viability of KKLEB cystic fibrosis airway cells; KKLEB CF airway cells viability, ATPlite luminescence, overnight; stronger effect = lower value; cells stimulated with P. aeruginosa culture filtrate; activity change (cytotoxicity), % at 5 µM; hit rate 0.36% among 360,000; AID 602141;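 active = corrected activity change at or below -50% at 5 µM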
Shn3 3UTR inh – Schnurri-3 reporter inhibition in Clone20 osteoblasts; AID 588674; Clone20 osteoblast Shn3 3'UTR firefly luciferase, 24 h; hit rate 0.52% among 360,000; inhibition, % at 12.5 µM;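 active = mean inhibition of at least 75% with every replicate also reaching 75%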;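 also: 0% = median of neutral control wells and 100% = pilot-screen positive control compound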
CF NFkB inh – cystic fibrosis NF-kB activation inhibition; KKLEB NF-kB-GFP reporter, PAF-induced, GFP fluorescence overnight; inhibition, % at 5 µM; hit rate 0.86% among 360,000; AID 588850;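 active = at least 50% inhibition at 5 µM, scaled per plate between neutral and stimulator controls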;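 also: PAF is a Pseudomonas aeruginosa culture filtrate used as stimulus; plate controls were PAF-stimulated DMSO wells for no effect and unstimulated DMSO wells for full effect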
* marks the source's active call; other numbers are inactive results; ? = inconclusive; nt = not tested or not shown. Shown are actives, neighbours in structure and some others; about 2.7% of the full set was active somewhere.

SMILES | HIF-2a inh | Peg3 prom inh | MITF TRPM1 inh | KKLEB tox | Shn3 3UTR inh | CF NFkB inh
Cc1cccc(C)c1NC(=O)C1C(c2ccc3c(c2)OCO3)=Nc2ccccc2N1C(=O)c1cccc2ccccc12 (stereo unspecified) | -35.0 | nt | nt | nt | nt | nt
COC(=O)CSc1ccccc1C(=O)OC | 0.1 | -1.4 | 10.6 | 6.6 | -22.5 | -1.9
O=C(C1CCN(c2ncnc3c2nc2n3CCCCC2)CC1)N1CCN(c2cccc(Cl)c2)CC1 | 27.4 | 59.6* | 27.7 | -9.0 | 59.2 | -8.9
CCCNC(=O)OC1CC2CC1[C@H]1CCCCN1C2=O (stereo partly specified) | 2.0 | nt | nt | nt | nt | nt
C#CCOCCOCCOCCNc1nc(N2CCN(C(=O)CCCCCCCCCCNC(=O)[C@@H](CCSC)n3cc(CCO)nn3)CC2)nc(N2CCN(C(=O)CCCCCCCCCCNC(=O)[C@H](CO)n3cc(CCCCCN)nn3)CC2)n1 | 12.4 | -8.6 | 10.2 | 14.3 | -7.0 | 4.7
COC(=O)c1cccc2c1-c1ccccc1/C2=N\NC(N)=O | 13.7 | 41.8 | 17.6 | 2.3 | 1.4 | -106.8
C[C@@H](C(=O)Nc1ccc2c(c1)OCO2)n1c(=O)[nH]c2ccccc2c1=O | -6.7 | -23.8 | 9.3 | 1.5 | -14.9 | -6.2
CC(NCC(O)COCCC12CC3CC(CC(C3)C1)C2)c1ccccc1 (stereo unspecified) | 1.8 | 103.7* | 57.5 | -18.3 | -9.0 | 8.0
CN1CCc2c(sc(NC(=O)c3ccc4ccccc4c3)c2C(N)=O)C1 | -167.3 | -23.1 | -111.3 | -10.3 | -50.2 | -35.6
CCCCCCCCn1c2c(c(=N)c3ccccc31)CCC2 | 3.9 | 86.4* | 89.9* | -25.7 | 91.5* | 34.2
O=C(NC(=S)NNC(=O)c1cccs1)c1ccccc1 | -51.2 | -20.3 | 32.1 | 3.4 | 3.0 | 0.9
COc1ccc2c(c1)CCO[C@]21O[C@H](CCO)C[C@H](O)[C@H]1O | -7.4 | 4.9 | nt | -3.8 | -4.7 | 14.4
Nc1nc(N)c2cc(Sc3ccc(Cl)cc3)ccc2n1 | -55.6 | 103.9* | nt | -16.1 | 79.0 | 31.2
Cc1cccnc1C(NC(=O)C1CCN(CCOc2ccc(Cl)cc2Cl)CC1)c1ccc(Cl)cc1 (stereo unspecified) | -24.1 | 76.9* | nt | -19.2 | 9.2 | 15.8
N#C/C(=C/c1ccc(N2CCCCCC2)o1)c1cccc(F)c1 | -285.6 | -156.9 | -85.5 | -10.4 | 95.3* | -33.1
O=C(NCCO)/C(=C\c1cccc([N+](=O)[O-])c1)NC(=O)c1cccs1 | 20.1 | -8.3 | nt | 12.6 | 2.3 | -15.1
CCOc1ccc(NS(=O)(=O)c2cccs2)cc1S(=O)(=O)N1CCCC1 | 4.3 | 2.7 | nt | 3.4 | -3.4 | -5.5
O=C(CSc1ncccn1)N(Cc1cccnc1)C(CCc1ccccc1)c1nc2ccccc2[nH]1 (stereo unspecified) | -5.8 | -0.1 | nt | -2.4 | -7.3 | -9.3
COC(CNC(=O)C1CCCN1C(=O)OCc1ccccc1)OC (stereo unspecified) | 11.1 | -15.8 | 17.1 | -8.0 | 10.8 | 3.0
Cc1ccc(S(=O)(=O)N2C[C@H]3[C@H]4C(=O)N(c5ccccc5)C(=O)[C@H]4C[C@H](OC(=O)NCc4ccccc4F)[C@@]3(O)C2)cc1 | 7.7 | -2.4 | nt | -5.3 | -7.0 | 1.7
CCCCCc1ccc(OCCC[n+]2ccccc2)c(CCCCC)c1 | 31.9 | 106.6* | 104.9* | -91.1* | ? | 84.7*
COC(=O)/C(=C(/F)Sc1cc(C)c(O)c(C)c1)C(F)(F)F | 8.3 | 63.2* | 24.5 | 1.3 | -3.0 | -3.6
Cc1ccc(C(=O)Nc2nc(-c3ccccn3)cs2)o1 | -78.3 | -12.0 | 5.1 | 1.0 | 34.1 | 10.8
COc1ccc(C(CNC(=O)c2ccc(-c3cccc(C(F)(F)F)c3)o2)N2CCOCC2)cc1 (stereo unspecified) | 15.5 | 12.9 | -12.2 | -5.2 | 32.9 | 6.8
O=S(=O)(Nc1ccc(C(O)(C(F)(F)F)C(F)(F)F)cc1)c1ccc(Cl)c2nonc12 | 14.6 | 98.4* | nt | -27.4 | -10.2 | 45.3
SMILES | HIF-2a inh | Peg3 prom inh | MITF TRPM1 inh | KKLEB tox | Shn3 3UTR inh | CF NFkB inh
COc1ccc(Nc2c3c(nc4ccccc24)CCC3)c(OC)c1 | 25.2 | 23.3 | 21.1 | -9.1 | 50.0 | 6.5
CN(CCOc1ccc(Cl)cc1)C(=O)c1cccc(S(=O)(=O)N2CCN(c3ccc(F)cc3)CC2)c1 | 12.6 | 17.6 | 59.4 | 2.5 | 89.0* | -6.4
O=C1Nc2ccc(Br)cc2C12NNc1ccccc1O2 (stereo unspecified) | -26.3 | 67.3* | 16.2 | 6.9 | -17.0 | -82.7
CN(C)CCN(C(=O)/C=C/c1cccs1)c1nc2c(F)cc(F)cc2s1 | 7.3 | 105.8* | 33.1 | -30.7 | 54.7 | 31.8
CCCC(=O)OCCNc1cc(SCCC(=O)OC)c2nonc2c1[N+](=O)[O-] | 22.8 | 24.8 | 5.7 | -2.1 | 7.7 | 22.2
COc1cc(NC(=O)c2ccc(-c3cccc([N+](=O)[O-])c3)o2)ccc1NC(=O)C(C)C | -2.2 | 78.3* | -4.4 | 7.0 | 9.0 | -71.9
COc1cc2ccccc2cc1C(=O)Nc1sc2c(c1C(N)=O)CCN(C(C)C)C2 | 8.1 | 100.5* | 46.2 | -23.0 | 5.2 | 29.4
CCN(CC)CCNC(=O)C1CCN(S(=O)(=O)c2c(C)noc2/C=C/c2ccccc2F)CC1 | 0.7 | 25.0 | 77.3* | -1.3 | -27.5 | 2.5
CN(C)c1ccnc2sc(C(N)=O)c(N)c12 | 16.7 | -6.6 | -10.4 | -36.0 | 9.8 | 91.0*
Cc1ccc(OCC(=O)NCCCNC(=O)c2ccccn2)cc1 | 17.6 | 16.6 | -8.0 | 2.7 | -10.1 | -4.7
Cc1noc(C)c1S(=O)(=O)NC(=O)C1(C)CCN1C(=O)C1(c2ccc(Cl)cc2)CC1 (stereo unspecified) | 11.3 | 5.0 | nt | 5.8 | -10.8 | 3.4
O=C(O)/C=C/C(=O)Nc1ccc(Oc2ccccc2)cc1 | 11.9 | 6.2 | -14.5 | 2.3 | 1.8 | 3.9
Cc1cc(NC(=O)C2CCCCC2)nc2c1c(=O)oc1ccccc12 | -11.8 | 50.9* | 9.2 | 5.4 | 18.2 | -37.9
O=C(O)c1ccc(NC2=C/C(=N/S(=O)(=O)c3cccs3)c3ccccc3C2=O)cc1 | 13.4 | -4.0 | nt | -20.8 | 17.5 | 87.3*
CN1C(=O)[C@H]2[C@@H](c3ccc(C(F)(F)F)cc3)N[C@]3(CCCN(Cc4ccc(C(F)(F)F)cc4)C3=O)[C@H]2C1=O | 0.0 | 9.3 | nt | -4.1 | 34.6 | -6.2
CCOC(=O)c1[nH]c2ccc(OC)cc2c1NC(=O)CN1CCc2ccccc2C1 | 7.2 | 54.8* | 14.3 | -16.5 | nt | 20.2
O=C(CCCl)Nc1nc2c(s1)CCc1ccccc1-2 | -34.0 | 54.5* | 29.1 | -38.2 | 57.7 | -8.2
Cc1onc(-c2ccccc2Cl)c1C(=O)Nc1ccc(-c2cn3cccnc3n2)cc1 | 3.3 | 94.2* | -13.1 | 0.0 | 73.2 | -9.8
O=C(N[C@@H](Cc1ccccc1)C(=O)CCl)OCc1ccccc1 | -11.5 | 70.0* | 95.8* | -19.0 | 16.8 | 36.9
COc1ccc(NC(=O)C2(C)CCN2Cc2ccccc2Cl)cc1OC (stereo unspecified) | -8.4 | -2.2 | nt | -3.1 | 29.6 | 20.0
CC(C)c1ccc(/C=C2\SC(=S)N(CCC(=O)NCCCn3ccnc3)C2=O)cc1 | -25.5 | -277.1 | -25.1 | -16.0 | -1.0 | 8.4
